The values that follow come from PubChem BioAssay AID652023 (National Center for Advancing Translational Sciences (NCATS), 2013).

Some of the results follow. Inconclusive results are not listed. Active and inactive are the calls of the source. Calls come from the whole dose curve; as a rule, active = well fitted inhibition curve with a large enough effect; inconclusive = small, poorly fitted or top-dose-only effect; inactive = flat fitted curve, though single readings scatter.

The test deals with Thioredoxin reductase 1, cytoplasmic (Rattus norvegicus) (UniProt O89049). Kind of test: qHTS Assay for Inhibitors of Mammalian Selenoprotein Thioredoxin Reductase 1 (TrxR1): Hit Validation in Primary Screen. The conditions noted are these: recombinant TrxR1, NADPH fluorescence consumption, selenite substrate. From the text:
The selenoprotein thioredoxin reductase (TrxR; EC 1.8.1.9) is a FAD containing homodimeric pyridine nucleotide-disulfide oxidoreductase with many cellular roles. Together with NADPH and its prime substrate thioredoxin (Trx), the enzyme forms the core of the Trx system. The mammalian Trx system exerts a wide spectrum of functions including redox regulation, antioxidant defense, regulation of transcription factors as well as support of cell growth and replication. Many of these functions involve the reduction of Trx, which may subsequently reduce a number of different substrates including ribonucleotide reductase, peroxiredoxins or NFkB. […]
Assay protocol: 2 uL of reagents (buffer in column 4 as negative control and 90 nM rTrxR1 in columns 1-3 and 5-48) were dispensed into Greiner black solid-bottom 1,536-well assay plates, followed by 1 uL of NADPH (400 uM final concentration) to each well. […] The plate was immediately transferred to a ViewLux high-throughput CCD imager (PerkinElmer), wherein kinetic measurements of NADPH fluorescence (Ex 340 nm, Em 450 nm) were acquired (8 minute kinetic read). Read 1 was utilized to assess the capacity of a compound to serve as an rTrxR1 substrate, i.e. a decrease in NADPH fluorescence compared to the no-compound background is an indication of a substrate behavior for that particular compound. […]
On the technique in general: Quantitative high-throughput screening tests each substance at several concentrations.

Thioredoxin reductase 1, cytoplasmic (Rattus norvegicus), sequence (O89049 whole entry, looked up): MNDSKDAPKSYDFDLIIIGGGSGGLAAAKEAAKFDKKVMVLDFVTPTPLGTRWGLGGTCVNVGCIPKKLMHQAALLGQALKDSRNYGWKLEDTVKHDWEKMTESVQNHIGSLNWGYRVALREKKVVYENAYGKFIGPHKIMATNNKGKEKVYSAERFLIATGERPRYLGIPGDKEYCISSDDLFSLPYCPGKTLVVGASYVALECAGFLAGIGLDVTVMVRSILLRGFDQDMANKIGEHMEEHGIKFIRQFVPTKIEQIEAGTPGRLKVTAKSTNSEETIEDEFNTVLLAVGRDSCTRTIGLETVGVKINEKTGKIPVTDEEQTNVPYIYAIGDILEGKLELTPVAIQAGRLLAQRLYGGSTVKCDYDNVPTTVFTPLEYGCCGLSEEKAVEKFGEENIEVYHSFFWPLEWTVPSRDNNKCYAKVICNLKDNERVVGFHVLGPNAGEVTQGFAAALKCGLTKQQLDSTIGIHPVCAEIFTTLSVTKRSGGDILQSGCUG

Regarding `COc1ccc(-c2nc(CS(=O)CC(=O)N3CCC4(CC3)OCCO4)c(C)o2)cc1` (stereo unspecified), the Potency was 7.52 µM (active).
